Screens: PubChem BioAssay, The Scripps Research Institute Molecular Screening Center
DAX1 inh-1: inhibitors of human orphan nuclear receptor DAX1 (NR0B1). 340,000 compounds, 0.99% hits. inhibition, % at 6.75 µM. HEK293 Gal4-DAX1 luciferase reporter, luminescence. P51843;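 active = inhibition above the mean over all tested compounds plus 3 SD, cut at about 4.2% in these data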;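 also: 0% = DAX1-transfected cells with DMSO and 100% = empty-vector control cells with DMSO; inhibition shows as a rise in luminescence from relieved DAX1 repression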
Target sequence (P51843 207-470 limits assumed): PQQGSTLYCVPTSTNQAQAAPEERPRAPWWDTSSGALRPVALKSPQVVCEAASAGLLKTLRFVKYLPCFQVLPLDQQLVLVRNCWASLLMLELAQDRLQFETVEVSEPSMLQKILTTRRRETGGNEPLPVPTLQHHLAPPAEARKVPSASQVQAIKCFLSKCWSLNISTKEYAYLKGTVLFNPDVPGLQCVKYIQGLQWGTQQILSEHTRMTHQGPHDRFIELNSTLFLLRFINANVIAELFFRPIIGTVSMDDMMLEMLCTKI
SMARCA2 activ: activators of SMARCA2 function | MG213 cells, MMTV-luciferase reporter, dexamethasone, overnight | activation, % at 9.1 µM | 370,000 compounds, 1% hits; in the data active = activation above about 7.8%;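 also: 0% = vehicle wells and 100% = reference activator wells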
DAX1 inh-2: inhibitors of DAX1 repression of SF-1 activated StAR promoter; inhibition, % at 6.8 µM; AID 652010; 370,000 compounds, 1.1% hits; HEK293T StAR-luciferase reporter, SF-1/DAX-1 repression relief;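 active = inhibition above the mean over all tested compounds plus 3 SD, cut at about 3.6% in these data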;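 also: 0% = DAX-1 cells with DMSO and 100% = cells lacking DAX-1 with DMSO; higher inhibition means more luminescence from relief of DAX-1 repression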
ssDAF-12 act: activators of S. stercoralis DAF-12 nuclear receptor; AID 652126; 370,000 compounds, 1% hits; HEK293 ssDAF-12/GRIP1 lit1-tk-luc reporter, luminescence; % of 3 µM dafachronic acid response; activation, % at 6.8 µM;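 active = activation above the mean over all tested compounds plus 3 SD, cut at about 0.9% in these data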;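 also: 0% = DMSO-only wells and 100% = 3 µM delta7-dafachronic acid wells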
hcDAF-12 act: activates DAF-12 receptor from parasite H. contortus; HEK293 hcDAF-12 lit1-tk-luc reporter, luminescence; 0% DMSO, 100% Δ7-dafachronic acid; activation, % at 6.8 µM; 370,000 compounds, 1.4% hits; AID 652067;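 active = activation above the mean of all tested compounds plus 3 SD, cut at about 5.5% in these data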;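 also: 100% = response to 3 µM Δ7-dafachronic acid high control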
hgDAF12 agonist: agonists of H. glycines DAF-12 nuclear receptor | HEK293 GAL4-hgDAF12 UAS-luciferase reporter, agonist luminescence; normalized to butyrate control | activation, % at 6.8 µM | 370,000 compounds, 1.8% hits | AID 687014;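 active = activation above a cutoff set at the mean of all screened compounds plus 3 SD, cut at about 10% in these data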;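 also: 0% = DMSO wells and 100% = sodium butyrate wells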
SMARCA2 act conf: confirmation of SMARCA2 (BRM) function activators. shares compounds with SMARCA2 activ. MG213 cells, MMTV-luciferase with dexamethasone, luminescence, overnight; MG213 cells expressing E1A, Rb sequestered; DMSO wells 0%, reference activator 100%. activation, % at 9.1 µM. 3,500 compounds, 30% hits. AID 652260;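 active = activation above its plate's cutoff, the mean activation of tested wells plus 3 SD, cut at about 7.9% in these data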
GAL4-VP16 Luc: activates GAL4-VP16 luciferase, flagging SMARCA2 activator hits | shares compounds with SMARCA2 activ | HEK293 GAL4-VP16 pG5luc reporter, luciferase luminescence; scaled: DMSO wells 0%, SAHA wells 100% | activation, % at 9.1 µM | 3,500 compounds, 41% hits;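 active = activation above the solvent-only control well mean plus 3 SD, averaged across control plates, cut at about 5.2% in these data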
Numbers without * were called inactive; . = no result given. The list is not random: actives were taken first. Their share in the collection is about 4.8%.

SMILES	DAX1 inh-1	SMARCA2 activ	DAX1 inh-2	ssDAF-12 act	hcDAF-12 act	hgDAF12 agonist	SMARCA2 act conf	GAL4-VP16 Luc
O=C(O)c1ccc(/C=N/NC(=O)c2ccc(F)cc2)cc1	1	-2	0	-1	1	-1	.	.
C=CCN1C(=O)[C@@H](CC(=O)NCCCN2CCCC2=O)[C@]2(C(=O)OC)CCCCC=C12	.	8.7*	0	-1	-1	0	-1	-2
COCc1nnc(NC(=O)c2sc3ccccc3c2Cl)s1	-1	9.8*	1	-1	2	3	17*	7.5*
Cc1cccc(NC(=O)CN2C(=O)N/C(=C/c3ccc(C)o3)C2=O)c1	3	9.1*	1	-1	-2	-1	2	1
COc1ccc(-c2ccc(SCC(=O)NC3CCCCC3)nn2)cc1OC	2	8.5*	0	-1	4	5	11*	5
Cc1ccc(S(=O)(=O)c2nc(S(C)(=O)=O)sc2N2CCCCCC2)cc1	0	-3	0	-1	-2	0	.	.
CCN(CC(=O)Nc1cccc(OC)c1)C(=O)c1ccc(C)s1	0	8.2*	-1	-1	1	-1	1	3
Cc1ccc(Cc2c(-c3ccc(F)cc3)nc3ccc(Br)cn23)cc1	.	2	1	-1	2	6	.	.
CCOC(=O)c1cnc(-c2ccccc2O)nc1Cl	0	8.1*	0	-1	1	1	4	4
O=C(OCc1nc2ccccc2s1)c1cc2ccccc2oc1=O	.	8.2*	1	0.9*	6.2*	4	6	9.1*
CCCCC(=O)N(Cc1ccccc1)c1ccccc1C(=O)Nc1cc(OC)ccc1OC	.	-6	-1	-1	-1	0	.	.
C=CCOc1ccc2oc(=O)cc(C)c2c1	-2	10*	0	-2	-3	-2	-2	0
O=C(CCC(=O)Nc1ccccc1)N/N=C/c1ccncc1	3	0	-1	-1	-2	0	.	.
Cc1ccc(S(=O)(=O)/N=C(/c2ccccc2)N2CCOCC2)cc1	0	8.2*	0	-1	-1	-1	-2	1
O=C(O)c1ccc(C=Nn2c(-c3ccc(F)cc3)n[nH]c2=S)cc1	.	-3	-1	-2	-2	5	.	.
COc1ccc(OC)c(NC(=O)c2ccccc2N(Cc2ccccc2)C(=O)C(C)Cl)c1 (configuration not stated)	.	-1	-1	-1	-2	-1	.	.
COc1cccc(CN2CC(C(=O)N3CCCC3)CCC2=O)c1 (configuration not stated)	2	-1	0	-1	2	0	.	.
Cc1cccnc1NC(=O)c1ccc2c(c1)OCCO2	1	1	3	0	2	5	.	.
COC(=O)CSc1nnc(-c2cc(-c3ccccc3)n[nH]2)n1N	.	0	-1	-2	1	0	.	.
CCCn1c(C)cc(C(=O)Cn2nnc3ccccc3c2=O)c1C	1	9.1*	3	0	3	12*	10*	7.3*
O=C(NC(=S)Nc1ccccn1)c1cccc([N+](=O)[O-])c1	3	8.8*	1	-1	4	4	5	7.5*
CCOCCCNC(=O)C1CCN(S(=O)(=O)c2cc3c(cc2Br)CCN3C(=O)CC)CC1	.	-3	1	-1	-2	2	.	.
COc1ccc(OCC(=O)N/N=C(\C)CC(=O)Nc2ccc(OC)cc2[N+](=O)[O-])cc1	0	8.7*	0	0	0	0	-3	2
CCOC(=O)[C@]12CCCC=C1N(Cc1ccc(OC)cc1)C(=O)[C@@H]2CC(=O)N1CCN(C(=O)c2ccco2)CC1	.	-4	1	-1	-3	-3	.	.
O=C(Nc1nc(-c2cccc(Br)c2)cs1)Oc1ccccc1	1	8.4*	0	-1	4	4	8.0*	4
SMILES	DAX1 inh-1	SMARCA2 activ	DAX1 inh-2	ssDAF-12 act	hcDAF-12 act	hgDAF12 agonist	SMARCA2 act conf	GAL4-VP16 Luc
CCCc1cc(=O)oc2c(CN(CC)CC)c(O)c(Cl)cc12	2	9.4*	0	-2	-1	-3	-3	1
CC(C)CNC1CS(=O)(=O)CC1O (configuration not stated)	1	0	0	-1	0	1	.	.
N#C/C(=C\c1ccc(N2CCOCC2)o1)C(=O)NC1CCCCC1	-3	0	0	-1	-2	-2	.	.
CCCCOCCCNC(=O)C[C@H]1C[C@@]2(C(=O)OCC)CCCC3=C2N(CCC3)C1=O	.	2	0	0	-1	-1	.	.
c1ccc(CC(Nc2cccnc2)c2ccccc2)cc1 (configuration not stated)	.	-7	-1	-1	1	-2	.	.
CCOc1ccc(CCNC(=O)c2cc3sccc3n2Cc2cccc(C)c2)cc1OCC	.	.	.	-2	-4	-1	.	.
COc1ccc(C(=O)C2(C(=O)NCCO)CC(c3ccccn3)=NO2)cc1 (configuration not stated)	.	4	0	0	0	0	.	.
CCc1cc(C(=O)O)c(NC(=O)/C=C/c2ccc(OC)cc2)s1	1	13*	2	0	5	10	1	6.1*
COc1ccc(-n2c(Cc3cccs3)nnc2SCC(=O)Nc2cccc3ccccc23)cc1	.	-3	0	-2	-2	-3	.	.
Cc1ccc(Cc2cnc(NC(=O)C3CCCO3)s2)cc1 (configuration not stated)	1	8.8*	4	1.0*	4	13*	10*	7.9*
CCN(CC)CCNC(=O)c1cc2c(=O)n(C)c3ccccc3c2s1	1	14*	2	0	6.3*	6	14*	2
Cc1ccc(NC(=O)c2cccc3c2-c2ccccc2C3=O)c(C)c1	.	-4	0	-1	1	3	.	.
CCOc1cc(NC(=S)NCc2ccco2)c(OCC)cc1NC(C)=O	0	3	0	0	-1	1	.	.
C/C(=N\N=c1/sc2ccccc2n1C)c1ccccn1	1	8.1*	0	-1	5	10	4	7.5*
FC(F)(F)c1ccccc1CN1CCCc2nc(-c3ccccc3)ccc21	.	2	1	-1	0	0	.	.
O=C(Cc1cccs1)Nc1ccc(NC(=O)c2ccco2)cc1	-1	12*	-2	-1	1	-1	6	7.9*
O=C(Nc1ccc2ccccc2c1)NC1CCCCN(Cc2cccc(Cl)c2)C1=O (configuration not stated)	.	1	-1	-1	-2	1	.	.
